PubChem BioAssay AID1159580 (chemical genetic matrix, 2015)
Several values for one entry are separate records, joined by “and”; a condition that tells them apart may be missing. Equal entries are not always repeated. In all, about 5,500 compounds went through this assay and about 2,000 (36%) were called active. Inconclusive results (about 18%) are left out. Rule as the data show it: active = normalized growth mostly below about 0.91 (no sharp cut-off); inconclusive = no clear call, values can overlap the other calls; inactive = mostly above about 0.92. The list shows a part of the results.

Assay: chemical genetic growth profiling, strain panel (AID 1159580);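 also: tested at 20 µM; growth read once vehicle control cultures reached saturation at 30 °C; 1 = growth at the plate median or of vehicle wells; lower values mean less growth of the strain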
Details: S. cerevisiae deletion strains, growth OD

Measured: normalized growth

C[C@]12C=CC(=O)C=C1CCC1C3C[C@@H](O)[C@](O)(C(=O)CO)[C@@]3(C)C[C@H](O)[C@@]12F (some centres undefined)
inactive: locus YAL021C, strain ccr4, stronger effect = lower value 0.932 | locus YAL026C, strain drs2, stronger effect = lower value 0.992 | locus YAL030W, strain snc1, stronger effect = lower value 0.996 | locus YBL061C, strain skt5, stronger effect = lower value 0.984 | locus YBR009C, strain hhf1, stronger effect = lower value 0.999 | locus YBR021W, strain FUR4, stronger effect = lower value 1.02 | locus YBR023C, strain chs3, stronger effect = lower value 0.961 | locus YBR171W, strain sec66, stronger effect = lower value 0.976 | locus YBR229C, strain ROT2, stronger effect = lower value 1.01 | locus YBR231C, strain swc5, stronger effect = lower value 1.01 | locus YBR279W, strain paf1, stronger effect = lower value 0.973 | locus YCL011C, strain gbp2, stronger effect = lower value 0.974 | locus YCL016C, strain dcc1, stronger effect = lower value 0.958 | locus YCL029C, strain bik1, stronger effect = lower value 0.98 | locus YCL061C, strain MRC1, stronger effect = lower value 0.996 | locus YCL069W, strain vba3, stronger effect = lower value 0.983 | locus YCR088W, strain abp1, stronger effect = lower value 0.985 | locus YDL005C, strain med2, stronger effect = lower value 0.997 | locus YDL035C, strain GPR1, stronger effect = lower value 1.02 | locus YDL040C, strain nat1, stronger effect = lower value 0.992 | locus YDL074C, strain BRE1, stronger effect = lower value 1.04 | locus YDL101C, strain DUN1, stronger effect = lower value 1.02 | locus YDL134C, strain PPH21, stronger effect = lower value 1 | locus YDL185W, strain tfp1, stronger effect = lower value 0.973 | locus YDL192W, strain arf1, stronger effect = lower value 0.984 | locus YDR001C, strain nth1, stronger effect = lower value 0.983 | locus YDR069C, strain doa4, stronger effect = lower value 0.954 | locus YDR101C, strain arx1, stronger effect = lower value 0.971 | locus YDR137W, strain rgp1, stronger effect = lower value 0.965 | locus YDR150W, strain NUM1, stronger effect = lower value 1.02 | locus YDR159W, strain sac3, stronger effect = lower value 0.975 | locus YDR162C, strain NBP2, stronger effect = lower value 1 | locus YDR195W, strain ref2 0.991 | locus YDR297W, strain sur2, stronger effect = lower value 0.994 | locus YDR318W, strain mcm21, stronger effect = lower value 0.985 | locus YDR334W, strain swr1, stronger effect = lower value 0.976 | locus YDR335W, strain msn5, stronger effect = lower value 0.984 | locus YDR388W, stronger effect = lower value 0.982 | locus YDR392W, strain spt3, stronger effect = lower value 0.896 | locus YDR502C, strain sam2, stronger effect = lower value 0.981 | locus YEL003W, strain gim4, stronger effect = lower value 1 | locus YEL037C, strain rad23, stronger effect = lower value 0.987 | locus YEL061C, strain CIN8 (second series), stronger effect = lower value 0.991 | locus YEL061C, strain CIN8, stronger effect = lower value 1.01 | locus YER015W, strain faa2, stronger effect = lower value 0.999 | locus YER016W, strain bim1, stronger effect = lower value 0.942 | locus YER110C, stronger effect = lower value 0.979 | locus YER111C, strain swi4, stronger effect = lower value 0.975 | locus YER155C, strain BEM2 (second series), stronger effect = lower value 0.989 | locus YER155C, strain BEM2, stronger effect = lower value 1.01 | locus YER167W, strain BCK2, stronger effect = lower value 1 | locus YFR010W, strain ubp6, stronger effect = lower value 1 | locus YGL078C, strain dbp3, stronger effect = lower value 0.981 | locus YGL086W, strain mad1, stronger effect = lower value 0.996 | locus YGL167C, strain pmr1, stronger effect = lower value 0.992 | locus YGL173C, strain kem1, stronger effect = lower value 0.98 | locus YGL227W, strain vid30, stronger effect = lower value 0.962 | locus YGL240W, strain doc1, stronger effect = lower value 0.991 | locus YGL248W, strain PDE1, stronger effect = lower value 1.02 | locus YGL253W, strain hxk2, stronger effect = lower value 0.98 | locus YGR135W, strain pre9, stronger effect = lower value 0.99 | locus YGR229C, strain SMI1, stronger effect = lower value 1.01 | locus YGR252W, strain gcn5, stronger effect = lower value 1.01 | locus YHR013C, strain ard1, stronger effect = lower value 0.952 | locus YHR027C, strain rpn1, stronger effect = lower value 0.998 | locus YHR030C, strain SLT2, stronger effect = lower value 1.01 and 0.984 | locus YHR079C, strain IRE1 (second series), stronger effect = lower value 0.973 | locus YHR079C, strain IRE1, stronger effect = lower value 0.991 | locus YHR094C, strain hxt1, stronger effect = lower value 0.984 | locus YHR129C, strain ARP1, stronger effect = lower value 1.02 | locus YHR142W, strain chs7, stronger effect = lower value 0.956 | locus YHR200W, strain rpn10, stronger effect = lower value 0.988 | locus YIL066C, strain RNR3, stronger effect = lower value 1.01 | locus YIL073C, strain SPO22, stronger effect = lower value 0.984 | locus YIL125W, strain kgd1, stronger effect = lower value 0.989 | locus YIR030C, strain dcg1, stronger effect = lower value 0.98 | locus YJL092W, strain hpr5, stronger effect = lower value 0.99 | locus YJL095W, strain BCK1 (second series), stronger effect = lower value 0.995 | locus YJL095W, strain BCK1, stronger effect = lower value 1.03 and 0.985 | locus YJL115W, strain asf1, stronger effect = lower value 0.971 | locus YJL129C, strain trk1, stronger effect = lower value 0.948 | locus YJL134W, strain LCB3, stronger effect = lower value 1.01 | locus YJL154C, strain vps35, stronger effect = lower value 0.967 | locus YJL164C, strain tpk1, stronger effect = lower value 1.01 | locus YJL166W, strain qcr8, stronger effect = lower value 1.01 | locus YJL168C, strain set2, stronger effect = lower value 0.989 | locus YJL187C, strain SWE1 (second series), stronger effect = lower value 1.01 | locus YJL187C, strain SWE1, stronger effect = lower value 0.982 | locus YJR043C, strain POL32, stronger effect = lower value 1.02
